Measurements as given in PubChem BioAssay (NCI).
Compounds without any hit were thinned out: in the full panel of roughly 79,000, 15% have a hit. Calls of active or inactive are those of the source. Rule as the data show it: active = growth inhibition above about 70%; inactive = the rest.

Tests used:
[1] = NCI Yeast Anticancer Drug Screen. Data for the rad52 strain (AID 147);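 also: 0% = growth of vehicle-treated control cultures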; settings: S. cerevisiae rad52 mutant growth inhibition, stronger effect = higher value
Procedure, shortened: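 Here a repair-compromised yeast strain receives each compound; its growth is then quantified and normalised to vehicle-only controls.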

[2] = NCI Yeast Anticancer Drug Screen. Data for the wt1 strain (AID 149);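 also: 0% = growth of vehicle-treated wt1 cultures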; settings: S. cerevisiae wt1 strain (SPY 50644) growth inhibition, stronger effect = higher value
Procedure, shortened: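 Yeast wt1 strain exposed to compounds; growth inhibition measured relative to vehicle-treated controls.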

[3] = NCI Yeast Anticancer Drug Screen. Data for the rad50EPP+ strain (AID 151);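 also: 0% = growth of vehicle-treated control cultures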; settings: S. cerevisiae rad50 mutant strain, stronger effect = higher value
Procedure, shortened: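 Read-out is yeast growth inhibition relative to vehicle; cells used were the rad50EPP+ strain.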

[4] = NCI Yeast Anticancer Drug Screen. Data for the mgt1 strain (AID 153); settings: S. cerevisiae mgt1 mutant growth inhibition, stronger effect = higher value
Procedure, shortened: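 Measured: inhibition of mgt1 yeast growth by compound, normalized to vehicle-treated cultures.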

[5] = NCI Yeast Anticancer Drug Screen. Data for the rad50 strain (AID 155);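 also: 0% = growth of vehicle-only cultures of the same strain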; settings: S. cerevisiae rad50 strain growth inhibition, stronger effect = higher value
Procedure, shortened: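 Yeast carrying a defined DNA repair defect were exposed to test compounds, and growth was compared with vehicle-treated controls to give percent inhibition.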

[6] = NCI Yeast Anticancer Drug Screen. Data for the mec2-1 strain (AID 157); settings: S. cerevisiae mec2-1 strain, stronger effect = higher value
Procedure, shortened: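 Using mec2-1 yeast: add compound, measure growth, express inhibition versus vehicle-treated cultures.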

[7] = NCI Yeast Anticancer Drug Screen. Data for the rad14 strain (AID 159);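 also: 0% = growth of vehicle-treated control cultures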; settings: S. cerevisiae rad14 strain growth inhibition, stronger effect = higher value
Procedure, shortened: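 Yeast cells carrying a defined DNA-repair defect were exposed to compounds, and growth inhibition was calculated relative to vehicle-treated control cultures.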

[8] = NCI Yeast Anticancer Drug Screen. Data for the sgs1 mgt1 strain (AID 161);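 also: 0% = growth of cultures given vehicle only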; settings: S. cerevisiae sgs1 mgt1 strain, stronger effect = higher value
Procedure, shortened: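 Growth of a repair-deficient yeast mutant was monitored after compound treatment and expressed as inhibition relative to vehicle-treated cultures.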

[9] = NCI Yeast Anticancer Drug Screen. Data for the CLN2oe strain (AID 163);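 also: 0% = growth of vehicle-only control cultures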; settings: S. cerevisiae CLN2oe strain, stronger effect = higher value
Procedure, shortened: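 Whole-cell yeast growth assay. A strain engineered for altered cell-cycle control received compound, and inhibition relative to vehicle-treated cultures was recorded.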

[10] = NCI Yeast Anticancer Drug Screen. Data for the cln2 rad14 strain (AID 165);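 also: 0% = growth equal to vehicle treated cultures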; settings: S. cerevisiae cln2 rad14 strain, stronger effect = higher value
Procedure, shortened: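 Yeast strain cln2 rad14, bearing defects in cell cycle control and DNA repair, serves as the test system; values reflect growth inhibition compared with vehicle.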

[11] = NCI Yeast Anticancer Drug Screen. Data for the bub3 strain (AID 167); settings: S. cerevisiae bub3 mutant strain, stronger effect = higher value
Procedure, shortened: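 Compounds were applied to a genetically altered yeast strain carrying a cell-cycle control defect. Growth inhibition was scored against vehicle-treated controls.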

[12] = NCI Yeast Anticancer Drug Screen. Data for the wt2 strain (AID 169);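 also: 0% = growth of vehicle-treated yeast cultures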; settings: S. cerevisiae wt2 strain growth inhibition, stronger effect = higher value
Procedure, shortened: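 Treated yeast vs. vehicle-treated yeast: growth inhibition determined.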

[13] = NCI Yeast Anticancer Drug Screen. Data for the mlh1 strain (AID 171);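 also: 0% = growth of vehicle-treated control cultures of the same strain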; settings: S. cerevisiae mlh1 strain growth inhibition, stronger effect = higher value
Procedure, shortened: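 A yeast strain with a defined genetic lesion serves as the test organism. Cultures receive compound or vehicle, and growth is measured.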

[14] = NCI Yeast Anticancer Drug Screen. Data for the sgs1 strain (AID 173);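 also: 0% = growth of vehicle-only control cultures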; settings: S. cerevisiae sgs1 mutant, stronger effect = higher value
Procedure, shortened: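 A genetically defined yeast mutant is incubated with the test compound, and its growth is compared to that of the same strain given vehicle.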

[15] = NCI Yeast Anticancer Drug Screen. Data for the mlh1 rad18 strain (AID 175); settings: S. cerevisiae mlh1 rad18 strain growth inhibition, stronger effect = higher value
Procedure, shortened: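 Steps: expose repair-defective yeast to compound; measure growth; express inhibition against vehicle-treated controls.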

[16] = at 5.0 µM (retest, dose inferred, filed as 0.5)
[17] = at 50.0 µM (retest, dose inferred, filed as 5.0)

Measured: growth inhibition

CC1SC2(C(=O)Nc3ccc(Cl)cc32)N(c2ccc(Cl)cc2)C1=O (stereo unspecified)
active: [1]; at 33.0 µM 98% | [1]; at 100.0 µM 89% | [4]; at 33.0 µM 98% | [4]; at 100.0 µM 95% | [5]; at 33.0 µM 96% | [5]; at 50.0 µM 99.6% | [5]; at 100.0 µM 96% | [6]; at 33.0 µM 99% | [6]; at 50.0 µM 99.8% | [6]; at 100.0 µM 98% | [7]; at 33.0 µM 99% | [7]; at 100.0 µM 99% | [8]; at 50.0 µM 99.8% | [9]; at 33.0 µM 99% | [9]; at 100.0 µM 81% | [10]; at 50.0 µM 99.5% | [11]; at 33.0 µM 95% | [11]; at 50.0 µM 99.5% | [11]; at 100.0 µM 97% | [12]; at 33.0 µM 98% | [12]; at 100.0 µM 98% | [13]; at 33.0 µM 97% | [13]; at 100.0 µM 93% | [14]; at 33.0 µM 98% | [14]; at 100.0 µM 94% | [15]; at 50.0 µM 99.5%
inactive: [1]; at 1.2 µM -2% | [1]; at 3.7 µM 0% | [1]; at 11.0 µM 17% | [2]; at 1.2 µM -3% | [2]; at 3.7 µM -4% | [2]; at 11.0 µM -3% | [2]; at 33.0 µM 68% | [2]; at 100.0 µM 61% | [3]; at 1.2 µM -2% | [3]; at 3.7 µM -3% | [3]; at 11.0 µM -1% | [3]; at 33.0 µM -2% | [3]; at 100.0 µM 1% | [4]; at 1.2 µM -5% | [4]; at 3.7 µM -4% | [4]; at 11.0 µM 3% | [5]; at 1.2 µM -14% | [5]; at 3.7 µM 0% | [5]; [16] 20% | [5]; at 11.0 µM 10% | [5]; [17] -1% | [6]; at 1.2 µM -3% | [6]; at 3.7 µM 3% | [6]; [16] 11% | [6]; at 11.0 µM 18% | [6]; [17] 5% | [7]; at 1.2 µM -3% | [7]; at 3.7 µM -2% | [7]; at 11.0 µM 10% | [8]; [16] 15% | [8]; [17] 4% | [9]; at 1.2 µM -7% | [9]; at 3.7 µM -7% | [9]; at 11.0 µM 12% | [10]; [16] -1% | [10]; [17] -11% | [11]; at 1.2 µM 3% | [11]; at 3.7 µM 12% | [11]; [16] 28% | [11]; at 11.0 µM 31% | [11]; [17] 9% | [12]; at 1.2 µM -4% | [12]; at 3.7 µM -5% | [12]; at 11.0 µM -3% | [13]; at 1.2 µM -1% | [13]; at 3.7 µM -1% | [13]; at 11.0 µM 12% | [14]; at 1.2 µM -2% | [14]; at 3.7 µM 0% | [14]; at 11.0 µM 12% | [15]; [16] 8% | [15]; [17] -4%

CC(C)(C)C1=CC(=CC=C2C=CN(CCCCCCCCCCCO)C=C2)C=C(C(C)(C)C)C1=O
inactive: [1]; at 1.2 µM -1% | [2]; at 1.2 µM -6% | [2]; at 3.7 µM 46% | [3]; at 1.2 µM -3% | [3]; at 3.7 µM -3% | [3]; at 11.0 µM -2% | [4]; at 1.2 µM -4% | [4]; at 3.7 µM -4% | [5]; at 1.2 µM -3% | [5]; at 3.7 µM 48% | [6]; at 1.2 µM -3% | [7]; at 1.2 µM -4% | [7]; at 3.7 µM 23% | [9]; at 1.2 µM -8% | [9]; at 3.7 µM 10% | [11]; at 1.2 µM -2% | [11]; at 3.7 µM 57% | [12]; at 1.2 µM -4% | [12]; at 3.7 µM 4% | [13]; at 1.2 µM -3% | [13]; at 3.7 µM 0% | [14]; at 1.2 µM -3%
active: [1]; at 3.7 µM 95% | [1]; at 11.0 µM 99% | [1]; at 33.0 µM 98% | [1]; at 100.0 µM 98% | [2]; at 11.0 µM 99% | [2]; at 33.0 µM 99% | [2]; at 100.0 µM 99% | [3]; at 33.0 µM 82% | [3]; at 100.0 µM 95% | [4]; at 11.0 µM 99% | [4]; at 33.0 µM 100% | [4]; at 100.0 µM 99% | [5]; [16] 86% | [5]; at 11.0 µM 99% | [5]; at 33.0 µM 98% | [5]; [17] 95% | [5]; at 50.0 µM 99.2% | [5]; at 100.0 µM 98% | [6]; at 3.7 µM 99% | [6]; [16] 99% | [6]; at 11.0 µM 99% | [6]; at 33.0 µM 99% | [6]; [17] 99% | [6]; at 50.0 µM 98.7% | [6]; at 100.0 µM 98% | [7]; at 11.0 µM 99% | [7]; at 33.0 µM 99% | [7]; at 100.0 µM 98% | [8]; [16] 99% | [8]; [17] 89% | [8]; at 50.0 µM 99.3% | [9]; at 11.0 µM 99% | [9]; at 33.0 µM 98% | [9]; at 100.0 µM 97% | [10]; [16] 99% | [10]; [17] 99% | [10]; at 50.0 µM 99.2% | [11]; [16] 94% | [11]; at 11.0 µM 98% | [11]; at 33.0 µM 98% | [11]; [17] 99% | [11]; at 50.0 µM 99% | [11]; at 100.0 µM 96% | [12]; at 11.0 µM 99% | [12]; at 33.0 µM 99% | [12]; at 100.0 µM 98% | [13]; at 11.0 µM 99% | [13]; at 33.0 µM 99% | [13]; at 100.0 µM 98% | [14]; at 3.7 µM 84% | [14]; at 11.0 µM 99% | [14]; at 33.0 µM 99% | [14]; at 100.0 µM 98% | [15]; [16] 98% | [15]; [17] 99% | [15]; at 50.0 µM 99.5%

CC[N+](CC)(CC)c1ccccc1
inactive: [1]; at 1.2 µM 8% | [1]; at 3.7 µM -7% | [1]; at 11.0 µM 0% | [1]; at 33.0 µM -3% | [1]; at 100.0 µM -6% | [2]; at 1.2 µM -21% | [2]; at 3.7 µM -27% | [2]; at 11.0 µM -28% | [2]; at 33.0 µM -26% | [2]; at 100.0 µM -28% | [3]; at 1.2 µM -8% | [3]; at 3.7 µM -14% | [3]; at 11.0 µM -14% | [3]; at 33.0 µM -22% | [3]; at 100.0 µM -20% | [4]; at 1.2 µM 1% | [4]; at 3.7 µM 1% | [4]; at 11.0 µM -6% | [4]; at 33.0 µM 8% | [4]; at 100.0 µM -8% | [5]; at 1.2 µM 19% | [5]; at 3.7 µM 24% | [5]; [16] 17% | [5]; at 11.0 µM 16% | [5]; at 33.0 µM 14% | [5]; at 50.0 µM 62.5% | [5]; at 100.0 µM 21% | [6]; at 1.2 µM -5% | [6]; at 3.7 µM -3%
active: [5]; [17] 98%
